# Compounds with a hit are over-represented: about 22% of the library has one in this group of screens.
# CYP2C9 activ = activators of human CYP2C9; recombinant CYP2C9, luciferin-H conversion, luminescence; stronger effect = higher value; factor 1 = untreated enzyme, 0 = blocked; activation factor at 5 µM; 96,000 tested, 1.4% active;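 active = activation factor of 2 or more for CYP2C9 at a 5 µM dose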;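 note: 0 = sulfaphenazole-blocked wells and 1 = vehicle-only wells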
# Target sequence (P11712 whole entry, looked up): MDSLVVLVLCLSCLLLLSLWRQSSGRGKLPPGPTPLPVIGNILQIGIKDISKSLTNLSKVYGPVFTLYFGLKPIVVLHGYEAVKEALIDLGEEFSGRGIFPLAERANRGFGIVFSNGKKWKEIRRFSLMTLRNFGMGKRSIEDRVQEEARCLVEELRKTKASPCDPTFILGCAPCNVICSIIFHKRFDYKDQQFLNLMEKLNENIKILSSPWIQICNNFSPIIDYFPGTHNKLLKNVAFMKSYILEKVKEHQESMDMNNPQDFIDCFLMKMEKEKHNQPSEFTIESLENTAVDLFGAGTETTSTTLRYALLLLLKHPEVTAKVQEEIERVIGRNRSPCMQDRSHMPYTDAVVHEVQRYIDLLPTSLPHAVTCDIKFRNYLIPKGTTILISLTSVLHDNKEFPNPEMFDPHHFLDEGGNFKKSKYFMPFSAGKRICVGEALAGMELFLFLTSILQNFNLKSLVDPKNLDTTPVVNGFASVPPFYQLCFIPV
# CYP2C9 inhib = human CYP2C9 inhibition; P11712; CYP2C9 Supersomes, luciferin-H conversion, luminescence; inhibition, % at 5 µM; 96,000 tested, 20% active;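 active = blocking of liver enzyme CYP2C9 beyond about 50% at 5 µM, limit read from the data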
# CYP2C19 activ = cytochrome P450 2C19 (human) activation | 96,000 tested, under 10 active | activation factor at 5 µM | recombinant CYP2C19, luciferin-H EGE luminescence; stronger effect = higher value; 0 = fully inhibited enzyme, 1 = untreated enzyme;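 active = activation factor of at least 2 at 5 µM in the primary screen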;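 note: 0 = wells with 2.5 mM tranylcypromine and 1 = vehicle-only wells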
# Measles CPE = protection of cells from measles virus. Measles virus-infected cells, CPE protection, absorbance. protection (pct of control), % at 4 µM. 140,000 tested, 1.5% active; in the data active = protection mostly above about 24%, no sharp cut-off; inactive = mostly below about 26%
# CYP2C19 inhib = inhibitors of human CYP2C19; CYP2C19 Supersomes, luciferin-H EGE luminescence, 30 min; inhibition, % at 5 µM; 96,000 tested, 21% active; AID 778;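 active = CYP2C19 inhibition above a set limit at 5 µM in the primary screen, cut at about 50% in these data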;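 note: plate controls were negative control wells for no effect and 2.5 mM tranylcypromine positive control for full effect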
# Active calls of the source: *; nt = no result given.
SMILES,CYP2C9 activ,CYP2C9 inhib,CYP2C19 activ,Measles CPE,CYP2C19 inhib
CC(C)=C1SC(N2CCN(Cc3ccccc3)CC2)=NC1=O,1.2,-20,0.4,12,57*
O=C(NCCn1ccc2ccccc21)c1ccc(S(=O)(=O)N2CCCCC2)cc1,0.4,56*,0.8,2,17
CC(=O)Oc1ccc(C(=O)[C@H]2[C@H]3C(=O)N(c4cccc5ccccc45)C(=O)[C@H]3[C@@H]3C=CC=NN32)cc1,nt,nt,nt,9,nt
CCN(CC(=O)NC1CCCCCC1)S(=O)(=O)c1ccccc1,0.8,21,0.7,4,28
CCn1c(SCC(=O)c2ccc(NC(C)=O)c(OC)c2)nnc1-c1ccc(NS(C)(=O)=O)cc1,nt,nt,nt,9,nt
CCOc1ccc(CCNC(=O)C(O)c2ccccc2)cc1 (stereo not drawn),0.4,57*,0.5,18,47
COc1ccc(S(=O)(=O)N2CCCCC2C(=O)O)cc1 (stereo not drawn),nt,nt,nt,11,nt
CC1CN(CCC(=O)Nc2ccc3c(c2)CCC3)CC(C)O1 (stereo not drawn),0.9,8,0.5,6,52*
CCOC(=O)c1ccc(CSc2nnc(-c3ccncc3)n2N)cc1,0.6,38,0.3,31,68*
C=CCn1cnc2c(c1=O)c1nc3ccccc3nc1n2-c1ccc(C)cc1,nt,nt,nt,9,nt
O=C(O)CCSc1nc2ccccc2s1,1,0,0.9,7,7
O=C(NCc1cccnc1)c1cccc2c1C(=O)N(C1CCCCC1)C2,nt,nt,nt,5,nt
COC(=O)N/N=C\c1ccc(-c2cc(Cl)c(Cl)cc2Cl)o1,nt,nt,nt,5,nt
COn1c(-c2ccccc2)nc2c1CCc1c-2no[n+]1[O-],0.9,8,1,4,0
CC1CCCN(Cc2nc3c(c(=O)n(C)c(=O)n3C)n2CCc2ccccc2)C1 (stereo not drawn),0.9,9,0.9,6,6
COc1ccc(OCC(=O)Nc2cccc(C(C)=O)c2)cc1,0.5,51*,0.3,5,67*
Cc1ccc(SC(C)c2nc(-c3ccncc3)no2)cc1 (stereo not drawn),0,96*,0,3,100*
CCCCCCc1cc2cc(C(=O)Nc3cccc(OC)c3)c(=O)oc2cc1O,nt,nt,nt,3,nt
CC(=O)c1nn(-c2cccc(Br)c2)cc1C(=O)c1ccc(Cl)cc1,nt,nt,nt,8,nt
CCCn1nnnc1NCc1ccc(N2CCCC2)cc1,nt,nt,nt,10,nt
O=C(Cn1cc(C(=O)C2CC2)c2ccccc21)NCc1ccc2c(c1)OCO2,0.7,32,0.2,7,81*
COCCCn1c2nc3ccccc3nc2c2c(=O)n(Cc3ccc(Cl)cc3)cnc21,0.9,12,0,3,96*
COC(=O)c1ccc(=O)n(-c2ccc(OC)cc2)c1,0.7,25,0.6,7,42
Cc1ccc(C)c(NC(=O)CSc2nnc(-c3ccncc3)n2N)c1,0.1,92*,0.4,10,60*
CCCCOc1ccc(C(=O)NCC(=O)OC2CCOC2=O)cc1 (stereo not drawn),1.1,-11,1.2,2,-16
SMILES,CYP2C9 activ,CYP2C9 inhib,CYP2C19 activ,Measles CPE,CYP2C19 inhib
CC(c1ccc(Cl)cc1)n1c(-c2ccc3ccccc3n2)n[nH]c1=S (stereo not drawn),0.8,15,0.9,4,7
O=C(Nc1ccc(Br)cc1)c1cnccn1,0.8,20,0.6,2,37
CCn1nc(C)c(/C=N/NC(=O)c2ccc3c(c2)c(C)c(C)n3Cc2ccccc2)c1C,0.1,89*,0.1,2,86*
O=C(O)c1ccccc1C(=O)NNc1ccc(F)cc1,1,0,1,15,-3
CC1(C)CC(=O)C=C(NCCN2CCN(C(=O)Nc3ccc(Cl)c(Cl)c3)CC2)C1,0.7,30,0.3,25,66*
CCOc1ccc(-c2nnc3ccc(SCc4ccc(C(=O)OC)o4)nn23)cc1,0.1,85*,0.4,10,65*
Cc1nn(-c2cccc(C(F)(F)F)c2)c(Cl)c1/C=N/n1cnnc1,0,95*,0.1,5,90*
CCOc1cc(CNc2ccc(N3CCOCC3)cc2)cc(Br)c1OCC,nt,nt,nt,3,nt
COc1ccc(-c2nc3cnccn3c2Nc2ccc3c(c2)OCO3)cc1,0.1,87*,0.1,3,88*
C=C(C)c1cccc(C(C)(C)NC(=O)N2CC(C)OC(C)C2)c1 (stereo not drawn),0.9,8,0.3,18,69*
CCOC(=O)c1c(C)c(C(=O)O)n(C)c1C,1.1,-15,1,34,2
COc1ccc(OC)c(NC(=O)C23CC4CC(C2)CC(n2cnc(Br)n2)(C4)C3)c1,2.6*,-159,0.3,41,72*
O=S(=O)(NCC1CCCO1)c1ccc2oc3ccc(S(=O)(=O)NCC4CCCO4)cc3c2c1 (stereo not drawn),0.5,52*,1,6,2
COc1ccc(-n2cccc2C=O)cc1,nt,nt,nt,6,nt
COC(=O)c1ccccc1NC(=S)NC(=O)c1ccccc1C,0.7,27,0.5,17,51*
O=[N+]([O-])c1ccc(N2CCN(c3ccccc3F)CC2)c(S(=O)(=O)N2CCOCC2)c1,nt,nt,nt,1,nt
COc1ccc(C2N=C(c3ccccc3)C(C)(C)N2O)cc1 (stereo not drawn),0.9,12,0.2,35,83*
COc1ccc(C)cc1NC(=O)CN(c1ccccc1F)S(C)(=O)=O,0.5,52*,0.6,4,36
CN(C)c1ccc(C2C3C(=O)NC(=O)C3ON2c2ccc(Cl)cc2)cc1 (stereo not drawn),0.6,37,0.5,15,51*
O=C(OCC(=O)N(C1CCCCC1)C1CCCCC1)c1ccncc1,0.3,65*,0,9,99*
O=C(c1ccccc1C(=O)N1CCN(c2ccc(F)cc2)CC1)N1CCN(c2ccc(F)cc2)CC1,0.1,88*,0.5,2,54*
CCOc1ccc(-c2nc(CSc3nncs3)cs2)cc1OC,0.9,7,0.5,9,53*
Cc1ccc(CNC(=O)C2C3C=CC4(CN(Cc5cccnc5)C(=O)C24)O3)cc1 (stereo not drawn),1.2,-17,0.9,0,9
CCOc1ccccc1NC(=O)c1cccc(NC(=O)c2ccco2)c1,1.9,-91,0.2,10,76*
COc1ccc(C(=O)NCCn2cc(SCC(=O)N3CCOCC3)c3ccccc32)cc1,0.8,24,0.9,3,14
Cc1ccc(CSc2nnnn2C)cc1,0.9,12,0.3,2,74*
CCc1cccc(C)c1NC(=O)CNCc1ccccc1,nt,nt,nt,21,nt

# Screens deposited in PubChem BioAssay by several laboratories.
